Source: PubChem (National Center for Advancing Translational Sciences (NCATS))
DRD3 antagonist: blocks the human D3 dopamine receptor; 360,000 tested, 2.5% active; P35462; D3R cells, DiscoveRx beta-arrestin luminescence, antagonist mode; active compounds read low; AID 652054; max response, negative = inhibition, %; in the data active = max response below about -50%; inconclusive = no clear call, values can overlap the other calls; note: % is set by controls: 0 for no effect and ±100 for the full control effect
Target sequence (P35462 whole entry, looked up): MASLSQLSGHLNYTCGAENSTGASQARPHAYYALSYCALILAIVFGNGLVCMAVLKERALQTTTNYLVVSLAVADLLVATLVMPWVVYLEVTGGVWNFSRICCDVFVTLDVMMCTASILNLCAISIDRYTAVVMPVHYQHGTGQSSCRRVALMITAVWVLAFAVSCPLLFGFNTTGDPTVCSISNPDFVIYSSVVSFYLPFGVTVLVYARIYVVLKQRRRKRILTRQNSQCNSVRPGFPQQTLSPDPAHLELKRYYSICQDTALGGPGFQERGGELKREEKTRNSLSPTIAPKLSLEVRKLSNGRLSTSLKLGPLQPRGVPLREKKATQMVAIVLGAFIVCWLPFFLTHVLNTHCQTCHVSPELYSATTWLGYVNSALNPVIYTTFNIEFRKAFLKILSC
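Cells plated overnight at 1500 cells/well, then exposed to library compounds with dopamine controls for 90 minutes at 37 degrees C. DiscoveRx reagent added for 30–60 minutes at room temperature; luminescence read, quantitative HTS format.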
DRD3 agonist: D3 dopamine receptor (human) agonism; D3R DiscoveRx beta-arrestin cells, luminescence, 90 min; max activation, %; 410,000 tested, 0.58% active; in the data active = max activation above about 30%; note: 0% is about no effect
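Cells at 1500/well, incubated overnight, then treated with pinned compounds (dopamine as control) for 90 min at 37 degrees C. DiscoveRx reagent added for 30 - 60 minutes at room temperature; luminescence read.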
uPA generation: inhibitors of cell surface uPA generation; cell surface uPA generation assay, qHTS; Potency, µM (titrated, usually from 38.3 µM), for inactives: at the highest dose activity change, negative = inhibition, actives largely listed as inhibitors; 330,000 tested, 0.31% active; AID 540303; active = well fitted inhibition curve with a large enough effect; inconclusive = small, poorly fitted or top-dose-only effect; inactive = no such curve, though single readings can be large or run the other way; tested in mouse RAW 264.7 cells; note: potency is the fitted concentration of half-maximal effect; % is set by controls: 0 for no effect and ±100 for the full control effect; nearly all actives have a fitted effect of over 55% in size
RGS4 inhibitor: inhibitors of human regulator of G protein signaling 4; Potency, µM (series often up to 114 µM), for the others: top-dose activity change, negative = inhibition, most hits filed as inhibitors; Transcreener GDP fluorescence polarization, RGS4-accelerated GTP hydrolysis; 390,000 tested, 0.039% active; active = well fitted inhibition curve with a large enough effect; inconclusive = small, poorly fitted or top-dose-only effect; inactive = no such curve, though single readings can be large or run the other way; note: potency is the fitted concentration of half-maximal effect; % is set by controls: 0 for no effect and ±100 for the full control effect; nearly all actives have a fitted effect of over 75% in size
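MLSMR compounds (23 nl, pin-transferred) preincubated 10 min at room temperature with a 500nM (2x) first reagent, then RGS4 at 900nM (2x) plus Transcreener GDP mix added; fluorescence polarization (620/688 nm) read before and after 90 min at 30 °C.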
* = called active by the depositor; u = inconclusive; x = not tested or not shown; [ ] = dose if it differs, or a comment. Rows were chosen to be rich in hits. Some 3.1% of all compounds tested hit in one or more screens of this group.

SMILES	DRD3 antagonist	DRD3 agonist	uPA generation	RGS4 inhibitor
O=C(C1CCCN(S(=O)(=O)c2cccc3nonc23)C1)N1CCC(Cc2ccccc2)CC1 (configuration not stated)	-53*	-1	-1%	-26%
Cc1ccc(NS(=O)(=O)c2cccc(C(=O)NC3CCN(Cc4ccccc4)CC3)c2)cc1	u	-22	-4%	4%
Cc1ccc(NC(=O)Cn2c(-c3nonc3N)nc3ccccc32)cc1C	x	4	x	15%
OCCN1CCN(CCCN2c3ccccc3Sc3ccc(Cl)cc32)CC1	u	-94	2%	u
CSc1ccc(CCNC(=O)CCCn2c(=O)c3cccn3c3ccccc32)cc1	x	3	x	-24%
CCCOc1ccccc1-n1sc2c(c1=S)-c1cc(OC)cc3c1N(C(=O)C3=O)C2(C)C	-57*	-12	-3%	-51%
CCOC(=O)[C@]12CCC=C1N(Cc1cccc3ccccc13)C(=O)[C@H](CC(=O)N1CCN(C(=O)C3CC3)CC1)C2	9	5	x	x
COc1ccc([C@H]2CC(=O)C=C(c3cc(C=O)ccc3OC)C2)cc1	-24	-34	6.3µM*	11%
N#C/C(C(=O)N1CCOCC1)=C1/SC(Cc2ccccc2)C(=O)N1c1ccccc1 (configuration not stated)	-51*	-4	-2%	-9%
Cc1nc(C)c(-c2csc(Nc3ccc(N)cc3)n2)s1	15	-8	4.5µM*	u
COc1cccc(OCc2nc3ccccc3n2CCOc2ccccc2C)c1	x	7	x	-1%
O=S(=O)(c1ccc(Cl)cc1)N1CCN(Cc2c[nH]c3ccccc23)CC1	0	6	-2%	-16%
COCCNC(=O)C1(C)CCCN(CCOc2ccc(Cl)cc2)C1 (configuration not stated)	-55*	-6	x	x
CCCCn1cc(S(=O)(=O)c2ccccc2)c(=O)c2cc(F)c(N3CCC(C)CC3)cc21	x	7	x	4%
CCCCNc1cc(NC(C)=O)cc2cc(OC)c(OC)cc12	-75*	53*	-3%	-36%
O=C(Nc1ccc(Cl)cn1)c1ccccc1[N+](=O)[O-]	-29	-8	-14%	-34%
CCCCCCCCCCCC(=O)NC(C(=O)OCC)C(O)c1cccc([N+](=O)[O-])c1 (configuration not stated)	4	32*	-7%	-8%
O=C(/C=C\c1ccccc1)Oc1cccc2cccnc12	-59*	-6	u	20%
COc1ccc(NC(=O)CSc2nc3cc(OC)c(OC)cc3c3nc(-c4ccccc4)nn23)cc1Cl	x	-12	x	-5%
O=C(c1ccc2c(c1)OCCO2)N1CCN(c2nc(-c3cccs3)nc3ccccc23)CC1	x	x	x	-11%
N#Cc1c(Nc2ccccc2C(F)(F)F)s[nH]c1=O	u	-11	-7%	u
COc1cc(/C=C2/SC(=S)N(Cc3ccccc3)C2=O)ccc1O	-61*	-19	-5%	-16%
Cc1cc(C)cc(C(=O)N(Cc2nc(-c3ccc(Cl)cc3)no2)C(C)C)c1	x	-11	x	19%
Cc1cc(N2C(=O)C(O)=C(C(=O)c3cccs3)C2c2cccc(O)c2)no1 (configuration not stated)	10	0	-1%	-11%
COc1cccc(C#Cc2c(C=O)n(C)c3ccccc23)c1	69	56*	14%	-5%
SMILES	DRD3 antagonist	DRD3 agonist	uPA generation	RGS4 inhibitor
CCOC(=O)c1c(S(=O)(=O)N2CCCC(C(=O)Nc3cccc(Cl)c3)C2)c(C)n(C)c1C (configuration not stated)	x	-4	x	-13%
CCc1cc(C(=O)NCC(c2ccco2)N2CCCCC2)sc1C (configuration not stated)	-59*	-9	4%	7%
Cc1ccc(OCC(=O)Nc2ccc3c(c2)nc(CCN2CCC(C)CC2)n3C)cc1	-54*	-16	-3%	-27%
Oc1ccccc1CNc1nc2ccccc2n1CCN1CCCCC1	-74*	-13	-11%	-21%
COc1ccc(CCNC2CCC(c3ccccc3)CC2)cc1 (configuration not stated)	-65*	-8	-8%	-21%
Cc1cccc(-n2nc([N+](=O)[O-])c(=NC3CCN(Cc4ccccc4)CC3)n2O)c1	16	-12	2.8µM*	-5%
O=C(CNCC1CCCO1)Nc1ccccc1N1CCCCCC1 (configuration not stated)	-62*	0	-3%	7%[56.9 µM]
COc1cc(S(=O)(=O)N2CCC(C(N)=O)CC2)c(C)cc1C	-104*	-15	3%	28%
CCN(CC)CCNC(=O)C(=O)NCC(c1cccnc1)N1CCN(c2ccc(F)cc2)CC1 (configuration not stated)	x	9	x	-6%
Clc1ccc(C2CC(c3ccco3)n3ncnc3N2)cc1Cl (configuration not stated)	-58*	2	0%	-12%
CC(C)c1ccc(NC(=O)C2CCCN(S(=O)(=O)c3ccc4[nH]c(=O)oc4c3)C2)cc1 (configuration not stated)	x	-1	x	18%
Cc1nc2ccc(C(=O)NCCc3c[nH]c4ccccc34)cn2c1N(C)C(=O)CCc1ccccc1	18	2	x	x
O=C1O[C@@H](c2ccccc2)C[C@@H](O)[C@H](O)CCCc2ccccc21	-55*	-13	x	x
